Screen size: about 5,500 compounds; about 2,000 (36%) were called active. Not shown: some 18% with an inconclusive outcome. Rule as the data show it: active = normalized growth mostly below about 0.91 (no sharp cut-off); inconclusive = no clear call, values can overlap the other calls; inactive = mostly above about 0.92. Some of the results follow.
Test: chemical genetic growth profiling, strain panel (AID 1159580);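 also: tested at 20 µM; growth read once vehicle control cultures reached saturation at 30 °C; 1 = growth at the plate median or of vehicle wells; lower values mean less growth of the strain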
Settings: S. cerevisiae deletion strains, growth OD

Measured: normalized growth

CC(=O)c1ccc(-c2ccc(Cl)c(Cl)c2)o1
active: locus YAL013W, strain DEP1, stronger effect = lower value 0.803 | locus YBR229C, strain ROT2, stronger effect = lower value 0.825 | locus YCL061C, strain MRC1, stronger effect = lower value 0.776 | locus YDL101C, strain DUN1, stronger effect = lower value 0.661 | locus YDL134C, strain PPH21, stronger effect = lower value 0.428 | locus YEL061C, strain CIN8, stronger effect = lower value 0.445 | locus YGR078C, strain PAC10, stronger effect = lower value 0.863 | locus YHR030C, strain SLT2, stronger effect = lower value 0.0914 | locus YHR087W, strain rtc3, stronger effect = lower value 0.816 | locus YJL187C, strain SWE1, stronger effect = lower value 0.807 | locus YJR043C, strain POL32, stronger effect = lower value 0.8 | locus YJR075W, strain HOC1, stronger effect = lower value 0.787 | locus YLR039C, strain RIC1, stronger effect = lower value 0.207 | locus YLR085C, strain ARP6, stronger effect = lower value 0.112 | locus YLR262C, strain YPT6, stronger effect = lower value 0.264 | locus YML094W, strain GIM5, stronger effect = lower value 0.633 | locus YMR219W, strain ESC1, stronger effect = lower value 0.877 | locus YMR263W, strain SAP30, stronger effect = lower value 0.629 | locus YNL128W, strain TEP1, stronger effect = lower value 0.82 | locus YNL153C, strain GIM3, stronger effect = lower value 0.838 | locus YNL298W, strain CLA4 (second series), stronger effect = lower value 0.373 | locus YNR030W, strain Alg12, stronger effect = lower value 0.483 | locus YOL006C, strain TOP1, stronger effect = lower value 0.15 | locus YPL055C, strain LGE1, stronger effect = lower value 0.747 | locus YPL241C, strain CIN2, stronger effect = lower value 0.365 | locus YPR135W, strain CTF4, stronger effect = lower value 0.213
inactive: locus YGR229C, strain SMI1, stronger effect = lower value 0.956 | locus YLR058C, strain SHM2 (second series), stronger effect = lower value 0.994 | locus YNL322C, strain KRE1, stronger effect = lower value 0.99
